Several values for one entry are separate records, joined by “and”; a condition that tells them apart may be missing. Equal values may be shown once. Inconclusive results are not listed. The source holds several records for some structures; these can differ, active in one and inactive in another. Activity calls are given as the source filed them. How the source made its calls, unless noted: active means hit-call score of the fitted dose curve at least 0.9, where 1 is the maximum; inactive means score below 0.9.
How the values were obtained:
[1] = target: Retinoic acid receptor RXR-alpha (Homo sapiens) (UniProt P19793); experiment: ATG_RXRa_TRANS: Attagene TRANS-FACTORIAL HepG2 Assay for human Retinoid X Receptor alpha (RXRa) (AID 2283012; active means hit-call score of the fitted dose curve at least 0.9, where 1 is the maximum)
Procedure, shortened: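 Read-out: fluorescent reporter-transcript fragments quantified by capillary electrophoresis after RT-PCR. Transiently transfected HepG2 cells carrying GAL4-UAS reporters and NR-GAL4 chimeras were exposed to chemical for 24 h; activity scored as increase over DMSO.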

[2] = target: human Retinoid X Receptor beta (RXRb), RXRB (gene 6257) (UniProt P28702); experiment: ATG_RXRb_TRANS: Attagene TRANS-FACTORIAL HepG2 Assay for human Retinoid X Receptor beta (RXRb) (AID 2283013; active means hit-call score of the fitted dose curve at least 0.9, where 1 is the maximum)
Procedure, shortened: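 Read-out: reporter mRNA induction via RT-PCR plus capillary electrophoresis fluorescence, analysed as signal increase relative to DMSO. Cells were human HepG2, transiently transfected with GAL4-UAS reporter constructs and chimeric receptor-Gal4 fusions, dosed for 24 h.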

[3] = target: human Thyroid Receptor alpha (THRa1), THRA (gene 7067) (UniProt P10827); experiment: ATG_THRa1_TRANS: Attagene TRANS-FACTORIAL HepG2 Assay for human Thyroid Receptor alpha (THRa1) (AID 2283014; active means hit-call score of the fitted dose curve at least 0.9, where 1 is the maximum)
Procedure, shortened: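 Transcripts from GAL4-UAS-driven reporters, measured after 24 h compound exposure by RT-PCR plus capillary electrophoresis of 6-FAM-labeled fragments, were fitted for gain of signal relative to DMSO. Cells: transiently transfected HepG2 expressing NR-Gal4 chimeras.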

[4] = read-out: E-selectin (Homo sapiens) (UniProt P16581); experiment: BSK_3C_Eselectin: BioMAP Diversity Plus: 3C Assay for Eselectin Biomarker Activity (AID 2283015); details: primary human endothelial cells (HUVEC); actives raise or lower the signal
Procedure, shortened: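 E-selectin ELISA readout, fitted bidirectionally relative to DMSO, taken 24 h post-dosing in HUVEC cultures of the 3C system. Overt cytotoxicity tracked with sulforhodamine B staining of parallel wells.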

[5] = read-out: Interleukin-1 alpha (IL1a), IL1A (gene 3552); experiment: BSK_BE3C_IL1a: BioMAP Diversity Plus: BE3C Assay for Interleukin-1 alpha (IL1a) Biomarker Activity (AID 2283016); details: primary human bronchial epithelial cells; actives raise or lower the signal
Procedure, shortened: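 ELISA read-out of IL-1a from human lung bronchial epithelial primary cells, 24 h post-dose. Gain or loss of signal fitted relative to DMSO negative control.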

[6] = read-out: Monocyte Chemoattractant Protein-1 (MCP1), CCL2 (gene 6347); experiment: BSK_3C_MCP1: BioMAP Diversity Plus: 3C Assay for Monocyte Chemoattractant Protein-1 (MCP1) Biomarker Activity (AID 2283017); details: primary human endothelial cells (HUVEC); actives raise or lower the signal
Procedure, shortened: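 MCP-1 was measured by ELISA 24 h after dosing in primary HUVEC 3C cultures and fitted in both directions relative to DMSO; cytotoxicity was checked by SRB total-protein staining in parallel wells.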

[7] = read-out: Monocyte Chemoattractant Protein-1 (MCP1), CCL2 (gene 6347); experiment: BSK_4H_MCP1: BioMAP Diversity Plus: 4H Assay for Monocyte Chemoattractant Protein-1 (MCP1) Biomarker Activity (AID 2283018); details: primary human endothelial cells (HUVEC); actives raise or lower the signal
Procedure, shortened: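 HUVEC primary cells, 24 h post-dose, MCP-1 by ELISA. Gain or loss of signal fitted bidirectionally vs DMSO baseline. Cytotoxicity: SRB stain (0.1% after 10% TCA fixation), read 560 nm, parallel cultures.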

[8] = read-out: Human Leukocyte Antigen - DR isotype (HLADR), HLA-DRA (gene 3122); experiment: BSK_3C_HLADR: BioMAP Diversity Plus: 3C Assay for Human Leukocyte Antigen - DR isotype (HLADR) Biomarker Activity (AID 2283019); details: primary human endothelial cells (HUVEC); actives raise or lower the signal
Procedure, shortened: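 Bidirectional fitting against DMSO was applied to the HLA-DR ELISA signal from human umbilical vein endothelial cells, 24 h post-dose. Cytotoxicity came from parallel SRB total-protein staining; 3C proliferation was counted by SRB at 48 h.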

[9] = target: human RAR-related Orphan Receptor gamma (RORg), RORC (gene 6097) (UniProt P51449); experiment: ATG_RORg_TRANS: Attagene TRANS-FACTORIAL HepG2 Assay for human RAR-related Orphan Receptor gamma (RORg) (AID 2283011; active means hit-call score of the fitted dose curve at least 0.9, where 1 is the maximum)
Procedure, shortened: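 Reporter transcripts from a transfected RORg-GAL4 chimera in HepG2 cells were quantified 24 h after dosing by RT-PCR, 6-FAM labelling, HpaI digestion and capillary electrophoresis; increases over DMSO baseline were fitted.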

Measured: AC50

Chain of human RAR-related Orphan Receptor gamma (RORg), RORC (gene 6097) (P51449 whole entry, looked up, the tested form may be a part): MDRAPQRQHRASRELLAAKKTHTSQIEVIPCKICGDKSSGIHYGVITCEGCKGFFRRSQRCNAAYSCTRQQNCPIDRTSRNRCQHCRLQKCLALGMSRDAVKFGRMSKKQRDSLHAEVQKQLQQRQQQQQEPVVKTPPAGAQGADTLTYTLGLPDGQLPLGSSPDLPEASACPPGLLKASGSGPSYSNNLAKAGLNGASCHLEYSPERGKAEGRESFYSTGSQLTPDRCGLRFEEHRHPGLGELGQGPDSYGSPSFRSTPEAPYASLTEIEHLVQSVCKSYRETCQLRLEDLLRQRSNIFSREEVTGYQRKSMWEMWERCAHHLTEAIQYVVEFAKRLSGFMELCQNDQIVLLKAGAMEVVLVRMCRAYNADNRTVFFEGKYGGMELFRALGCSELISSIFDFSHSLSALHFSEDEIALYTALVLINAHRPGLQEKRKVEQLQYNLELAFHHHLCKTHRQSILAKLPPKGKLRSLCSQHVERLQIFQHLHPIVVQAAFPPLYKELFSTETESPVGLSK
Chain of human Retinoid X Receptor beta (RXRb), RXRB (gene 6257) (P28702 whole entry, looked up, the tested form may be a part): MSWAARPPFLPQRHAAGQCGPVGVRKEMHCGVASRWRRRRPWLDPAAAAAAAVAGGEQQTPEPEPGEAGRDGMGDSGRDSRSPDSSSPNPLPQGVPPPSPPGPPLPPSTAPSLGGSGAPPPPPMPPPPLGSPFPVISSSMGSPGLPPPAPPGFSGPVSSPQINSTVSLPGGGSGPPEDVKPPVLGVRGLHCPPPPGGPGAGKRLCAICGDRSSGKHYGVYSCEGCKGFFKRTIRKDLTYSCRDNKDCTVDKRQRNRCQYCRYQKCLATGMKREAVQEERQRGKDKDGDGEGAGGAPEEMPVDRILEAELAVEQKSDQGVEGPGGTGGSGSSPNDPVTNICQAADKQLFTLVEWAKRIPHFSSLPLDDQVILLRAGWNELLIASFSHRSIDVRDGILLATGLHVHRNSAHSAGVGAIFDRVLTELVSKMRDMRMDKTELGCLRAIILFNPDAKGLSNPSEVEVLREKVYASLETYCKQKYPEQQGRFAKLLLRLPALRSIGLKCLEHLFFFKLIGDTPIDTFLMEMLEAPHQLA
Chain of Retinoic acid receptor RXR-alpha (Homo sapiens) (P19793 whole entry, looked up, the tested form may be a part): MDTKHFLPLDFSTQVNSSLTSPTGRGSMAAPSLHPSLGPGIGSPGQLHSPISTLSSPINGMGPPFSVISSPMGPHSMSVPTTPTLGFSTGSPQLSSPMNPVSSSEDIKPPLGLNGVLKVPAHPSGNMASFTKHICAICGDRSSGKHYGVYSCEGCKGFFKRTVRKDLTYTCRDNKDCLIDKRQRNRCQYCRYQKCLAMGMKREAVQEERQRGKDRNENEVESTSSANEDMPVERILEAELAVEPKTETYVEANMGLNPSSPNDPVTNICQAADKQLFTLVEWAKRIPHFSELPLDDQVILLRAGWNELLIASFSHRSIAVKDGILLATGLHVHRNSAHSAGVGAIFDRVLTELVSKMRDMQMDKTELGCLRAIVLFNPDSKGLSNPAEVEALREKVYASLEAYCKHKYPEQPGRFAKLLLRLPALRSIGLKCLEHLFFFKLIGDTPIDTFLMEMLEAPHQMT
Chain of human Thyroid Receptor alpha (THRa1), THRA (gene 7067) (P10827 whole entry, looked up, the tested form may be a part): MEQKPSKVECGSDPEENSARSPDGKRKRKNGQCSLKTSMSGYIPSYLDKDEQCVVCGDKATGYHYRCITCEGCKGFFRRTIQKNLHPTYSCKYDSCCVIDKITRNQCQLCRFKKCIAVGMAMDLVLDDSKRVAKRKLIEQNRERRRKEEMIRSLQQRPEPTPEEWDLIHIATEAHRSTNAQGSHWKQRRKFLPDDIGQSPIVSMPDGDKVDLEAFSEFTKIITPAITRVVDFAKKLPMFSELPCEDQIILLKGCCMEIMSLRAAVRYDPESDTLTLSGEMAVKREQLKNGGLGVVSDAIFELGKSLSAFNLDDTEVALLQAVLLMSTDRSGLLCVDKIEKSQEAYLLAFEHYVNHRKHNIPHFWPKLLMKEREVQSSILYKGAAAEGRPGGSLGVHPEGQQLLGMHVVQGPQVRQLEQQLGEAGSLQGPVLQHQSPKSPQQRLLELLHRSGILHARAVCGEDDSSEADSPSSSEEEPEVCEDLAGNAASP
Chain of E-selectin (Homo sapiens) (P16581 whole entry, looked up): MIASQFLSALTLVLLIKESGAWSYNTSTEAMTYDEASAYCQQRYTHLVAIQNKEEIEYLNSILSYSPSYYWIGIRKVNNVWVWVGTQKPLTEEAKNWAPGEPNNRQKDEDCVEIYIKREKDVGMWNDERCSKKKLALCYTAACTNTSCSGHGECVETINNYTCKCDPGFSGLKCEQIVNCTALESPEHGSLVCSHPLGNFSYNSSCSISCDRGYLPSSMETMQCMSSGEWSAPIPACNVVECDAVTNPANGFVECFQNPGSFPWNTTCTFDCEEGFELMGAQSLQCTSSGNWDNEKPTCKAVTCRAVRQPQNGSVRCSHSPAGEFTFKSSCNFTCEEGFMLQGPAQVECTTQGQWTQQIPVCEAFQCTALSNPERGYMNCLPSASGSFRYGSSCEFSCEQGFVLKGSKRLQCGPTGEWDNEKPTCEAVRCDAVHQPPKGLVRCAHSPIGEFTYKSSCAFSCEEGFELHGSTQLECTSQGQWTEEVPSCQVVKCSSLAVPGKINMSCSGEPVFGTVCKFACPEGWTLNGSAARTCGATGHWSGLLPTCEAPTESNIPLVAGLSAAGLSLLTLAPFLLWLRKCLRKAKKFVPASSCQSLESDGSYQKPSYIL

c1ccc2c(c1)Nc1ccccc1S2
active: [2] 3.98 µM
not listed: [9]
inactive: all other assays above

CNC(=O)Oc1ccc(N(C)C)c(C)c1
inactive: [1] | [2]

Clc1ccc(Oc2ccccc2)cc1
inactive: [1] | [3]
active: [2] 100 µM

O=C(O)C(F)(F)OC(F)(F)C(F)(F)OC(F)(F)F
not listed: [4]
inactive: all other assays above

CC(=O)c1ccc(-c2ccccc2)cc1
inactive: [9] | [1] | [2] | [3]

O=[N+]([O-])c1cc(Cl)ccc1Cl
inactive: [1] | [2] | [3]

CCNc1nc(Cl)nc(NC(C)(C)C)n1
active: [2] 49.1 µM
not listed: [4]
inactive: all other assays above

OCC(F)(F)OC(F)(F)C(F)(F)OC(F)(F)C(F)(F)OC(F)(F)CO
active: [2] 17.4 µM | [7] 16.2 µM
inactive: [1] | [3] | [4] | [5] | [6] | [7] | [8]

CC(=O)CCc1ccc2c(c1)OCO2
inactive: [1] | [2]

N#Cc1cc([N+](=O)[O-])ccc1N
not listed: [3] | [4]
inactive: all other assays above

CCOP(=O)(O)C(N)=O
inactive: [9] | [2] | [3]

Nc1ccc(Cl)cc1
not listed: [4]
inactive: all other assays above

COP(=O)(O)OC
not listed: [1] | [2] | [4]
inactive: all other assays above

O=C(CBr)OCc1ccccc1
inactive: [1]

FC(F)(F)c1ccc(Cl)cc1
inactive: [1]

CCCN(CCC)c1c([N+](=O)[O-])cc(C(C)C)cc1[N+](=O)[O-]
active: [2] 17.9 µM | [6] 32 µM | [7] 20 µM | [8] 28.5 µM
inactive: [1] | [3] | [4] | [5]

[N-]=[N+]=[N-]
not listed: [1] | [2] | [4]
inactive: all other assays above

O=NN1CCCC1
inactive: [9] | [3]

O=c1[nH]c2ccccc2c(=O)o1
inactive: [9] | [1]

O=P(OCC(Br)CBr)(OCC(Br)CBr)OCC(Br)CBr (configuration not stated)
inactive: [1] | [2] | [3]
active: [4] 17.4 µM | [5] 29.3 µM | [6] 17.4 µM | [7] 3.45 µM

c1cc2c3c(cccc3c1)CC2
not listed: [1] | [4]
inactive: all other assays above

c1ccc(OP(Oc2ccccc2)Oc2ccccc2)cc1
not listed: [1] | [2] | [3]
inactive: all other assays above

CCOS(=O)(=O)OCC
not listed: [1] | [2] | [9]
inactive: all other assays above

CCN(CC)c1ccccc1
inactive: [2] | [5] | [6] | [7] | [8]

O=S1(=O)OCC2C(CO1)C1(Cl)C(Cl)=C(Cl)C2(Cl)C1(Cl)Cl (configuration not stated)
inactive: [1] | [4] | [5] | [6]
active: [7] 10.1 µM | [8] 24.1 µM

O=C(O)C(F)(F)OC(F)(F)C(F)(F)OC(F)(F)C(=O)O
not listed: [1] | [3] | [9]
inactive: all other assays above

OCC(F)(F)OC(F)(F)C(F)(F)OC(F)(F)CO
not listed: [3] | [9]
inactive: all other assays above

Oc1ccc(I)cc1
inactive: [1] | [3]

FC(F)(F)C(F)(C(F)(F)F)C(F)(F)C(F)(F)CC1CO1 (configuration not stated)
not listed: [2] | [4] | [9]
inactive: all other assays above

CCCCN(CCCC)N=O
not listed: [3] | [9]
inactive: all other assays above

CCOP(=S)(OCC)SCSCC
active: [2] 48.2 µM
not listed: [3] | [9]
inactive: all other assays above

CCC1(c2ccccc2)C(=O)N=C(O)NC1=O (configuration not stated)
not listed: [1] | [9]
inactive: all other assays above

CC(C)(C)N(NC(=O)c1ccc(Cl)cc1)C(=O)c1ccccc1
inactive: [2]

ClC1=C(Cl)C2(Cl)C3C(Cl)C(Cl)CC3C1(Cl)C2(Cl)Cl (configuration not stated)
inactive: [1] | [3] | [5]
active: [2] 23.8 µM | [6] 34.3 µM | [7] 12.1 µM | [8] 17.5 µM

C=CC(=O)OCC(F)(F)C(F)F
active: [4] 18.4 µM and 20.4 µM | [8] 41.1 µM and 43.6 µM
not listed: [2] | [9]
inactive: all other assays above

Cc1c([N+](=O)[O-])cc2c(c1[N+](=O)[O-])C(C)(C)CC2(C)C
inactive: [3] | [5] | [6] | [7]
active: [1] 8.24 µM | [2] 1.37 µM | [8] 11.9 µM

ClC(Cl)(Cl)c1ccccc1
not listed: [2] | [3] | [9]
inactive: all other assays above

Cc1ccc(O)cc1C
not listed: [4] | [9]
inactive: all other assays above

Cc1ccc([N+](=O)[O-])cc1C
not listed: [3] | [9]
inactive: all other assays above

CCOc1ccc(C(C)(C)COCc2cccc(Oc3ccccc3)c2)cc1
not listed: [4] | [9]
inactive: all other assays above

CCOP(=S)(OCC)SCS(=O)(=O)CC
not listed: [4] | [9]
inactive: all other assays above

COC(N)=O
inactive: [1] | [3]

CC1(C)CN=C(NN=C(/C=C/c2ccc(C(F)(F)F)cc2)/C=C/c2ccc(C(F)(F)F)cc2)NC1
inactive: [1] | [3]

CCOP(=S)(Oc1ccc([N+](=O)[O-])cc1)c1ccccc1 (configuration not stated)
active: [2] 2.35 µM
inactive: [4] | [5] | [6] | [7] | [8]

O=[N+]([O-])c1ccccc1
inactive: [5] | [6] | [7] | [8]
active: [2] 10.7 µM

c1ccc2c(c1)sc1ccccc12
inactive: [3] | [5] | [6] | [7] | [8]

CCCCN(CCCC)SN(C)C(=O)Oc1cccc2c1OC(C)(C)C2
active: [2] 68.3 µM | [4] 22.9 µM | [6] 30.6 µM | [7] 26 µM | [8] 29.8 µM
inactive: [1] | [5]

O=S(=O)(c1ccc(O)cc1)c1ccc(O)cc1
inactive: [1] | [3]

Nc1ccc([N+](=O)[O-])cc1Cl
not listed: [3] | [4] | [9]
inactive: all other assays above

COP(=O)(CCC(=O)NCO)OC
not listed: [2] | [3] | [9]
inactive: all other assays above

c1nc[nH]n1
not listed: [1] | [3] | [9]
inactive: all other assays above

C=CC(=O)OCC(CC)(COC(=O)C=C)COC(=O)C=C
active: [5] 5.88 µM | [6] 2.66 µM | [7] 1.9 µM | [8] 1.38 µM
inactive: [1] | [2] | [3]

CC(Cc1ccc(OCC(=O)O)cc1)NCC(O)c1csc(C(F)(F)F)n1 (configuration not stated)
not listed: [1] | [3] | [9]
inactive: all other assays above

O=P(Oc1ccccc1)(Oc1ccccc1)Oc1ccccc1
active: [6] 33.5 µM | [7] 13.6 µM | [8] 33.1 µM
inactive: [1] | [2] | [3] | [5]

CCCCC(CC)COP(=O)(Oc1ccccc1)Oc1ccccc1 (configuration not stated)
active: [4] 6.53 µM | [5] 8.12 µM | [6] 10.6 µM | [7] 7.85 µM | [8] 9.37 µM
inactive: [1] | [2]

Cc1ccc2c(c1N)C(=O)c1ccccc1C2=O
active: [8] 15 µM
not listed: [4] | [9]
inactive: all other assays above

CC(C)(C)c1ccccc1OP(=O)(Oc1ccccc1)Oc1ccccc1
inactive: [1] | [2] | [5]
active: [4] 7.83 µM | [6] 20 µM | [7] 13.6 µM | [8] 20 µM

CCOP(=S)(NC(C)C)Oc1ccccc1C(=O)OC(C)C (configuration not stated)
active: [2] 13.3 µM | [4] 20 µM
not listed: [3] | [9]
inactive: all other assays above

CCCCc1ccccc1
not listed: [2] | [9]
inactive: all other assays above

COCCOCCO
inactive: [5] | [6] | [7] | [8]

From PubChem BioAssay (EPA / NIEHS)
